This is part of a sample that, as a whole, favours compounds with a hit. Of some 79,000 tested, about 15% had one in any assay. Cut-off read from the data, not from the text of the source: active = growth inhibition above about 70%; inactive = the rest.
Assays:
[1] = NCI Yeast Anticancer Drug Screen. Data for the rad50 strain (AID 155);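 note: 0% = growth of vehicle-only cultures of the same strain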; details: S. cerevisiae rad50 strain growth inhibition; at 50.0 µM; active compounds read high
Outline: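 DNA repair mutant yeast, compound exposure, growth read-out; inhibition is taken relative to vehicle.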

[2] = NCI Yeast Anticancer Drug Screen. Data for the mec2-1 strain (AID 157); details: S. cerevisiae mec2-1 strain, at 50.0 µM, active compounds read high
Outline: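 Using mec2-1 yeast: add compound, measure growth, express inhibition versus vehicle-treated cultures.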

[3] = NCI Yeast Anticancer Drug Screen. Data for the sgs1 mgt1 strain (AID 161);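 note: 0% = growth of cultures given vehicle only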; details: S. cerevisiae sgs1 mgt1 strain, at 50.0 µM, active compounds read high
Outline: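 Growth of a repair-deficient yeast mutant was monitored after compound treatment and expressed as inhibition relative to vehicle-treated cultures.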

[4] = NCI Yeast Anticancer Drug Screen. Data for the cln2 rad14 strain (AID 165);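 note: 0% = growth equal to vehicle treated cultures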; details: S. cerevisiae cln2 rad14 strain, at 50.0 µM, active compounds read high
Outline: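 Yeast strain cln2 rad14, bearing defects in cell cycle control and DNA repair, serves as the test system; values reflect growth inhibition compared with vehicle.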

[5] = NCI Yeast Anticancer Drug Screen. Data for the bub3 strain (AID 167); details: S. cerevisiae bub3 mutant strain, at 50.0 µM, active compounds read high
Outline: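 In this screen, a yeast mutant lacking normal mitotic checkpoint function is challenged with compound. Relative growth versus vehicle gives the inhibition value.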

[6] = NCI Yeast Anticancer Drug Screen. Data for the mlh1 rad18 strain (AID 175); details: S. cerevisiae mlh1 rad18 strain growth inhibition; at 50.0 µM; active compounds read high
Outline: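 Steps: expose repair-defective yeast to compound; measure growth; express inhibition against vehicle-treated controls.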

Measured: growth inhibition

O=C(CO)CC(=O)C(=O)Nc1ccccc1
inactive: [1] -10.8% | [2] -22.9% | [3] 1.5% | [4] 10.6% | [5] -4.15% | [6] -9.9%

CCCCCCCCN1CSC(=S)N(c2ccc3[nH]c(=S)sc3c2)C1
inactive: [1] 48.9% | [2] 17.6% | [3] 34% | [4] 27.9% | [5] 5.2% | [6] 35.5%

CCC(c1ccc(N(CC)CC)cc1[N+](=O)[O-])c1ccc(N(CC)CC)cc1[N+](=O)[O-]
inactive: [1] 29% | [2] 26.4% | [3] 44.5% | [4] 36.5% | [5] 28.9% | [6] 20.1%

Cc1cc(C)c(C)c(C(=O)OC(C)C)c1C
inactive: [1] 2.7% | [2] -9.7% | [3] 3.35% | [4] 15.4% | [5] -3.85% | [6] -8.55%

COC1(OC)C2(Cl)C3=CCCC=C3C1(Cl)C(Cl)=C2Cl
inactive: [1] 27.5% | [2] 9.45% | [3] 11.7% | [4] 29.8% | [5] 15.6% | [6] -6.65%

Cc1ccc(NCC(=O)N2CC(=O)Nc3ccccc32)cc1
inactive: [1] -28.6% | [2] -21% | [3] -35.2% | [4] -4.45% | [5] -23.2% | [6] -15.8%

COc1ccc2ccccc2c1CN1CCOCCOCCN(Cc2c(OC)ccc3ccccc23)CCOCCOCC1
inactive: [1] -18.1% | [2] -34.5% | [3] -23.4% | [4] -28.1% | [5] 5.75% | [6] -29.4%

O=C(OCCCCO)c1cc([N+](=O)[O-])cc([N+](=O)[O-])c1
inactive: [1] -12.8% | [2] 13.9% | [3] 0.1% | [4] 0.7% | [5] 12.1% | [6] -27.9%

CC(O)(c1ccccc1)C1CC1 (stereo not given)
inactive: [1] -1.55% | [2] -29.2% | [3] -16.7% | [4] -0.65% | [5] -16.1% | [6] -4.05%

CC(=O)OCC1OC(Cl)C(OC(=O)C(Cl)(Cl)Cl)C(OC(C)=O)C1OC(C)=O (stereo not given)
inactive: [1] 2.8% | [2] 0.2% | [3] -13.6% | [4] -0.95% | [5] -2.65% | [6] -9.45%

O=C(Nc1nc(=S)[nH][nH]1)C(=O)C(C(=O)c1ccc2ccccc2c1)C1OC(=O)c2ccccc21 (stereo not given)
inactive: [1] 28.6% | [2] 23.3% | [3] -6.5% | [4] -14.3% | [5] 3.75% | [6] 28.8%

CC(=O)OC1CCC2(C)C(=CCC3C2CCC2(C)C3CCC23OCCS3)C1 (stereo not given)
inactive: [1] 34.5% | [2] 3.4% | [3] 9.35% | [4] 9.1% | [5] -4.35% | [6] 8.5%

NCCNc1ncnc2ccc(Cl)cc12
inactive: [1] -30.9% | [2] -13.1% | [3] -22.4% | [4] -30.5% | [5] -38.8% | [6] 5.4%

CC1(C)/C(=N\NC(N)=O)C2CCC1C2 (stereo not given)
inactive: [1] -19.9% | [2] -25.6% | [3] 2.65% | [4] -4.05% | [5] -11.6% | [6] -16.9%

Nc1cccc2c1C(=O)c1cccc(N)c1C2=O
inactive: [1] 7.65% | [2] 16.4% | [3] 8.4% | [4] -7.35% | [5] 8.2% | [6] 21.9%

NC(=S)N/N=C/c1ccc(F)cn1
inactive: [1] 22.9% | [2] 58.4% | [3] -1.5% | [4] -63.9% | [5] -5.4% | [6] 11.9%

COc1ccc(C2N(c3ccccc3)OC(=O)N2c2ccccc2)cc1 (stereo not given)
inactive: [1] 43.8% | [2] 7.2% | [3] 16.1% | [4] 9.1% | [5] 14.4% | [6] 20.8%

Nc1ccc(NC(=S)Nc2ccccc2)cc1
inactive: [1] -2.35% | [2] -18.3% | [3] -3.15% | [4] 2.2% | [5] -7.05% | [6] -12.7%

CCN=C(NCC)N(CC)CC
inactive: [1] -20.4% | [2] -5.75% | [3] -12.8% | [4] -11.6% | [5] 25.3% | [6] -11.8%

CCNC(=O)c1ccccc1C(=O)c1ccccc1
inactive: [1] -4.55% | [2] 1.2% | [3] 6.55% | [4] 12.8% | [5] -0.75% | [6] 11.5%

Source: PubChem BioAssay (NCI)
